Screen size: about 5,500 compounds; about 2,000 (36%) were called active. Inconclusive results (about 18%) are left out. Cut-off read from the data, not from the text of the source: active = normalized growth mostly below about 0.91 (no sharp cut-off); inconclusive = no clear call, values can overlap the other calls; inactive = mostly above about 0.92. The list shows a part of the results.
Assay: chemical genetic growth profiling, strain panel (AID 1159580);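 note: tested at 20 µM; growth read once vehicle control cultures reached saturation at 30 °C; 1 = growth at the plate median or of vehicle wells; lower values mean less growth of the strain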
Details: growth OD

Measured: normalized growth

COC(=O)CCCOc1ccc(Cl)cc1Cl
inactive: S. cerevisiae deletion strains, locus YJR043C, strain POL32, hits give low values 0.979 | S. cerevisiae deletion strains, locus YJR075W, strain HOC1, hits give low values 0.995 | S. cerevisiae deletion strains, locus YKL009W, strain mrt4, hits give low values 1.01 | S. cerevisiae deletion strains, locus YKL068W, hits give low values 0.98 | S. cerevisiae deletion strains, locus YKL085W, strain MDH1 (second series), hits give low values 0.982 | S. cerevisiae deletion strains, locus YKL085W, strain MDH1, hits give low values 0.982 | S. cerevisiae deletion strains, locus YKL160W, strain elf1, hits give low values 0.964 | S. cerevisiae deletion strains, locus YKL190W, strain CNB1, hits give low values 0.99 | S. cerevisiae deletion strains, locus YKR001C, strain vps1, hits give low values 0.987 | S. cerevisiae deletion strains, locus YKR026C, strain gcn3, hits give low values 0.946 | S. cerevisiae deletion strains, locus YKR091W, strain srl3, hits give low values 0.96 | S. cerevisiae deletion strains, locus YLL001W, strain dnm1, hits give low values 0.957 | S. cerevisiae deletion strains, locus YLL026W, hits give low values 0.957 | S. cerevisiae deletion strains, locus YLL041C, strain sdh2, hits give low values 0.957 | S. cerevisiae deletion strains, locus YLR027C, strain aat2, hits give low values 0.952 | S. cerevisiae deletion strains, locus YLR039C, strain RIC1, hits give low values 0.982 | S. cerevisiae deletion strains, locus YLR058C, strain SHM2, hits give low values 1 | S. cerevisiae deletion strains, locus YLR102C, strain apc9, hits give low values 0.997 | S. cerevisiae deletion strains, locus YLR221C, strain rsa3, hits give low values 0.967 | S. cerevisiae deletion strains, locus YLR258W, strain gsy2, hits give low values 0.951 | S. cerevisiae deletion strains, locus YLR262C, strain YPT6 (second series), hits give low values 0.92 | S. cerevisiae deletion strains, locus YLR262C, strain YPT6, hits give low values 0.925 | S. cerevisiae deletion strains, locus YLR268W, strain sec22, hits give low values 1.01 | S. cerevisiae deletion strains, locus YLR320W, strain mms22, hits give low values 0.924 | S. cerevisiae deletion strains, locus YLR330W, strain CHS5, hits give low values 0.991 | S. cerevisiae deletion strains, locus YLR342W, strain FKS1 (second series), hits give low values 1 | S. cerevisiae deletion strains, locus YLR342W, strain FKS1, hits give low values 0.948 | S. cerevisiae deletion strains, locus YLR357W, strain rsc2, hits give low values 0.97 | S. cerevisiae deletion strains, locus YLR370C, strain arc18, hits give low values 0.963 | S. cerevisiae deletion strains, locus YLR371W, strain rom2, hits give low values 0.999 | S. cerevisiae deletion strains, locus YLR384C, strain iki3, hits give low values 0.957 | S. cerevisiae deletion strains, locus YLR418C, strain cdc73, hits give low values 1.02 | S. cerevisiae deletion strains, locus YML016C, strain PPZ1, hits give low values 0.988 | S. cerevisiae deletion strains, locus YML032C, strain rad52, hits give low values 1.01 | S. cerevisiae deletion strains, locus YML120C, strain ndi1, hits give low values 0.967 | S. cerevisiae deletion strains, locus YML124C, strain tub3, hits give low values 0.995 | S. cerevisiae deletion strains, locus YMR058W, strain fet3, hits give low values 0.966 | S. cerevisiae deletion strains, locus YMR078C, strain ctf18, hits give low values 1 | S. cerevisiae deletion strains, locus YMR125W, strain sto1, hits give low values 0.954 | S. cerevisiae deletion strains, locus YMR129W, hits give low values 0.95 | S. cerevisiae deletion strains, locus YMR205C, strain PFK2, hits give low values 0.948 | S. cerevisiae deletion strains, locus YMR223W, strain ubp8, hits give low values 1.01 | S. cerevisiae deletion strains, locus YMR231W, strain pep5, hits give low values 0.949 | S. cerevisiae deletion strains, locus YMR263W, strain SAP30, hits give low values 0.999 | S. cerevisiae deletion strains, locus YMR307W, strain GAS1, hits give low values 0.98 | S. cerevisiae deletion strains, locus YNL067W, strain RPL9B, hits give low values 0.995 | S. cerevisiae deletion strains, locus YNL071W, strain lat1, hits give low values 0.967 | S. cerevisiae deletion strains, locus YNL128W, strain TEP1, hits give low values 1 | S. cerevisiae deletion strains, locus YNL153C, strain GIM3, hits give low values 0.999 | S. cerevisiae deletion strains, locus YNL209W, strain ssb2, hits give low values 0.962 | S. cerevisiae deletion strains, locus YNL233W, strain BNI4, hits give low values 1 | S. cerevisiae deletion strains, locus YNL248C, strain rpa49, hits give low values 0.964 | S. cerevisiae deletion strains, locus YNL250W, strain rad50, hits give low values 0.978 | S. cerevisiae deletion strains, locus YNL271C, strain bni1, hits give low values 0.976 | S. cerevisiae deletion strains, locus YNL298W, strain CLA4, hits give low values 0.985 | S. cerevisiae deletion strains, locus YNL307C, strain MCK1, hits give low values 0.968 | S. cerevisiae deletion strains, locus YNL322C, strain KRE1 (second series), hits give low values 0.957 | S. cerevisiae deletion strains, locus YNL322C, strain KRE1, hits give low values 0.994 | S. cerevisiae deletion strains, locus YNR049C, strain mso1, hits give low values 0.95 | S. cerevisiae deletion strains, locus YNR052C, strain pop2, hits give low values 1.01 | S. cerevisiae deletion strains, locus YOL006C, strain TOP1, hits give low values 0.971 | S. cerevisiae deletion strains, locus YOL012C, strain htz1 1.55 | S. cerevisiae deletion strains, locus YOL147C, strain pex11, hits give low values 0.99 | S. cerevisiae deletion strains, locus YOR001W, strain rrp6, hits give low values 0.983 | S. cerevisiae deletion strains, locus YOR061W, strain CKA2, hits give low values 0.989 | S. cerevisiae deletion strains, locus YOR069W, strain VPS5, hits give low values 1 | S. cerevisiae deletion strains, locus YOR070C, strain gyp1, hits give low values 0.956 | S. cerevisiae deletion strains, locus YOR080W, strain dia2, hits give low values 0.946 | S. cerevisiae deletion strains, locus YOR083W, strain WHI5, hits give low values 0.957 | S. cerevisiae deletion strains, locus YOR106W, strain vam3, hits give low values 0.991 | S. cerevisiae deletion strains, locus YOR136W, strain idh2, hits give low values 1 | S. cerevisiae deletion strains, locus YOR144C, strain elg1, hits give low values 0.998 | S. cerevisiae deletion strains, locus YOR184W, strain ser1, hits give low values 0.993 | S. cerevisiae deletion strains, locus YOR265W, strain rbl2, hits give low values 0.956 | S. cerevisiae deletion strains, locus YOR270C, strain vph1, hits give low values 0.963 | S. cerevisiae deletion strains, locus YOR290C, strain snf2, hits give low values 0.974 | S. cerevisiae deletion strains, locus YOR316C, strain cot1, hits give low values 1 | S. cerevisiae deletion strains, locus YPL051W, strain arl3, hits give low values 0.972 | S. cerevisiae deletion strains, locus YPL055C, strain LGE1, hits give low values 0.978 | S. cerevisiae deletion strains, locus YPL078C, strain atp4, hits give low values 0.948 | S. cerevisiae deletion strains, locus YPL106C, strain sse1, hits give low values 0.964 | S. cerevisiae deletion strains, locus YPL240C, strain hsp82, hits give low values 0.948 | S. cerevisiae deletion strains, locus YPL241C, strain CIN2, hits give low values 0.993 | S. cerevisiae deletion strains, locus YPR119W, strain clb2, hits give low values 0.995 | S. cerevisiae deletion strains, locus YPR141C, strain kar3, hits give low values 0.981 | S. cerevisiae deletion strains, locus YPR163C, strain tif3, hits give low values 1 | S. cerevisiae deletion strains, locus YPR167C, strain met16, hits give low values 0.999 | S. cerevisiae deletion strains, strain wtn01, hits give low values 0.995 | S. cerevisiae strains, strain wild type, hits give low values 0.975
